RXFP1 ag: agonists of human relaxin receptor RXFP1; 370,000 tested, 0.3% active; HEK293T-RXFP1 cAMP TR-FRET, 30 min; response scale: percent of porcine relaxin response, buffer zero; Potency, µM (highest dose often 57.5 µM), without a hit: at the top dose activation, actives largely listed as activators; Q9HBX9; active = well fitted activation curve with a large enough effect; inconclusive = small, poorly fitted or top-dose-only effect; note: potency is the fitted concentration of half-maximal effect; % is set by controls: 0 for no effect and ±100 for the full control effect; nearly all actives have a fitted effect of over 60% in size
Target sequence (Q9HBX9 whole entry, looked up): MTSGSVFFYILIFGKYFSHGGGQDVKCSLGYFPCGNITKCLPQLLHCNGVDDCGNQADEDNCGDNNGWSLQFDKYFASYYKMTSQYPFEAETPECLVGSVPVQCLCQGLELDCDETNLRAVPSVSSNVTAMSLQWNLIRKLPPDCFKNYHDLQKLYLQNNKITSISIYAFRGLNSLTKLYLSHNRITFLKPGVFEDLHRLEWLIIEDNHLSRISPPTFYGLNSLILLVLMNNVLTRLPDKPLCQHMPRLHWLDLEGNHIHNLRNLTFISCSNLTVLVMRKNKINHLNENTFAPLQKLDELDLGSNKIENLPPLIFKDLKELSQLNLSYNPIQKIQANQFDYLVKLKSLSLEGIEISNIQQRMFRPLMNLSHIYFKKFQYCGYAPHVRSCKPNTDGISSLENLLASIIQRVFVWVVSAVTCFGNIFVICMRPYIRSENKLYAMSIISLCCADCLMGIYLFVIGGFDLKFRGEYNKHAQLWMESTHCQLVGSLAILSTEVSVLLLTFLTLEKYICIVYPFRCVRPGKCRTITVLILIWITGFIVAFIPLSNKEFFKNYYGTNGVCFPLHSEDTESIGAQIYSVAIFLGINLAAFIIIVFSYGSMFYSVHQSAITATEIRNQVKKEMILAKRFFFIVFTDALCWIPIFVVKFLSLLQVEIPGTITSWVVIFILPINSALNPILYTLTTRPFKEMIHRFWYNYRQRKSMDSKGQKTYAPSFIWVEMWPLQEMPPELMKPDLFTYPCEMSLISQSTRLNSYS
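Agonist response is measured as cAMP accumulation in an RXFP1-transfected HEK293T line under PDE4 inhibition. Values are scaled between buffer-only and 29 nM porcine relaxin, and EC50s come from standard Hill equation fits.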
RXFP1 antagonist: RXFP1 (human) relaxin receptor antagonism; AID 1259400; HEK293-RXFP1, relaxin-stimulated cAMP HTRF, 30 min; hits give low values; activity change, negative = inhibition, % at 57.5 µM; 350,000 tested, 0.59% active; Q9HBX9;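 active = activity change of -60% or lower, but not beyond a set lower limit; inconclusive = change between -60% and -40%, or beyond the set limit; inactive = change above -40%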; note: % is set by controls: 0 for no effect and ±100 for the full control effect
gsp ag: agonists of gsp mutant (McCune-Albright syndrome); AID 624287; 340,000 tested, 0.13% active; gsp mutant cells, cAMP HTRF, 30 min; Potency, µM (series often up to 76.9 µM), for inactives: at the top dose activation (cAMP increase), most hits filed as activators; active = well fitted activation curve with a large enough effect; inconclusive = small, poorly fitted or top-dose-only effect, or another doubt; inactive = no such curve, though single readings can be large or run the other way; cell line not stated here;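 note: phosphodiesterase inhibitor Ro 20-1724 added with compounds to block cAMP breakdown; potency is the fitted concentration of half-maximal effect; nearly all actives have a fitted effect of over 60% in size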
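Cells stably selected in G418 were plated at 2000/well, grown 16-24 hr, then given compounds in DMSO with the PDE inhibitor […] (300 uM solution added) for 30 min at 37C; cAMP was read by HTRF.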
gsp antag: antagonists of gsp mutant (McCune-Albright syndrome). gsp-mutant cells, cAMP HTRF, 30 min. Potency, µM (top dose mostly 76.9 µM), inactives show top-dose activity change, negative = inhibition, usual class: inhibitors. 340,000 tested, 0.4% active. AID 624288; calls by dose curve; cell line not stated here;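 note: intracellular cAMP measured with PDE inhibitor Ro 20-1724 present during compound exposure; potency is the fitted concentration of half-maximal effect; % is set by controls: 0 for no effect and ±100 for the full control effect; nearly all actives have a fitted effect of over 65% in size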
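Cells, 2000/well, grown 16–24 h in DMEM 10% FBS with 0.5 mg/ml G418, then compounds plus […] (300 uM addition stock), 30 min at 37C. cAMP read by HTRF (cAMP-d2 and anti-cAMP antibody-K in lysis buffer) after 30 min RT.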
Akt phos inh: Akt phosphorylation inhibition. Neuro2A IGF-stimulated pAkt S473 HTRF, 20 min; hits give low values. 360,000 tested, 0.32% active. activity change, % for hits at 50 µM; in the data active = activity change below about -80%; inconclusive = mostly about -51% to -80%; note: % is set by controls: 0 for no effect and ±100 for the full control effect
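Neuro2A cells in DMEM with 0.5% FBS, overnight at 37 deg C, given compound at single 50 µM final, then IGF (6 nM final) for 20 min at 37 deg C. Lysed; phospho-Akt Ser473 by HTRF after 24 h, 665/615 ratio.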
The depositor's hits bear a star; [ ] = remark or other dose. Rows were chosen to be rich in hits. Some 1.3% of all compounds tested hit in one or more screens of this group.

Results for COc1ccc(C(=O)Nc2sc3c(c2C#N)CCN(C(C)=O)C3)cc1 ?
RXFP1 ag: 5.9%; RXFP1 antagonist: -2.8; gsp ag: -6.0%; gsp antag: 14.8%; Akt phos inh: inactive

What do the screens show for `CCOC(=O)C1=C(C)NC(=O)NC1c1cc(Br)c(O)c(OC)c1` (stereo not given)?
RXFP1 ag: -0.1%; RXFP1 antagonist: -16.7; gsp ag: -2.9%; gsp antag: 2.4%; Akt phos inh: -119.6%*

How did CCN(CC(=O)Nc1cccc(F)c1)Cc1nc2ccccc2c(=O)[nH]1 do in these assays?
RXFP1 ag: 0.1%; RXFP1 antagonist: 1.6; gsp ag: inconclusive; gsp antag: 31.6µM*; Akt phos inh: inactive

What do the screens show for `CN1CCN(c2ccccc2NC(=O)c2ccc(-c3ccccc3)cc2)CC1`?
RXFP1 ag: 0.4%; RXFP1 antagonist: -15.4; gsp ag: 12.4%; gsp antag: 50.1µM*; Akt phos inh: inactive

What do the screens show for `CCOc1ccc2nc(Nc3nc(CSc4nnnn4-c4ccccc4)cc(=O)[nH]3)nc(C)c2c1`?
RXFP1 ag: 1.7%; RXFP1 antagonist: 1.7; gsp ag: 3.6%; gsp antag: -12.1%; Akt phos inh: inactive

How did COc1ccc(CCN2C(=O)c3oc4cc(C)cc(C)c4c(=O)c3C2c2ccc(F)cc2)cc1OC (stereo not given) do in these assays?
RXFP1 ag: -0.2%; RXFP1 antagonist: -6.3

How did Cc1ccc(CN(Cc2ccco2)C(=O)COc2ccc(Cl)cc2)o1 do in these assays?
RXFP1 ag: -0.7%; RXFP1 antagonist: -68.9*

Results for CCS(=O)(=O)N1CCc2cc(C(=O)N3CCN(c4cccc(C(F)(F)F)c4)CC3)ccc21 ?
RXFP1 ag: 0.2%

Results for CCC1CN(C(=O)Nc2cccc3c2CCCC3)c2cc(C)ccc2O1 (stereo not given) ?
RXFP1 ag: 1.5%; RXFP1 antagonist: -73.4*

What do the screens show for `COc1ccccc1NC(=O)c1oc2ccccc2c1NC(=O)c1cccc(OC)c1OC`?
RXFP1 ag: -0.2%; RXFP1 antagonist: -11.6

What do the screens show for `COC(=O)c1c(NC(=O)c2cccs2)sc2c1CCC(C)C2` (stereo not given)?
RXFP1 ag: 4.2%; RXFP1 antagonist: -18.0; gsp ag: 19.8%; gsp antag: -8.2%; Akt phos inh: -101.4%*

Results for CC1(C)CC(=O)C2=C(C1)N1C(=C(C#N)C2c2ccc(Cl)cc2)N=C(N)c2ccccc21 (stereo not given) ?
RXFP1 ag: 1.4%; RXFP1 antagonist: inconclusive; gsp ag: -1.0%; gsp antag: 35.5µM*; Akt phos inh: inactive

Results for CN(CC(=O)Nc1ccc(F)cc1)C(=O)COC(=O)c1cccc(N(C)C)c1 ?
RXFP1 ag: 2.6%; RXFP1 antagonist: 9.6; gsp ag: 25.1µM*; gsp antag: -4.0%; Akt phos inh: inactive

Results for N#Cc1c(NC(=O)CSc2nnc(-c3ccccc3)o2)sc2c1CCCC2 ?
RXFP1 ag: 3.1%; RXFP1 antagonist: 7.2; gsp ag: 1.2%; gsp antag: 22.4µM*; Akt phos inh: inactive

How did CCOc1ccc(-n2c(=O)c3c(C)c(C)sc3n(CC(=O)N3CCC(C)CC3)c2=O)cc1 do in these assays?
RXFP1 ag: 3.1%; RXFP1 antagonist: 0.8

What do the screens show for `COc1ccc(NC(=O)CSc2ccc3nnc(-c4ccccn4)n3n2)cc1OC`?
RXFP1 ag: -0.2%; RXFP1 antagonist: 3.4; gsp ag: inconclusive; gsp antag: 1.5%; Akt phos inh: inactive

Results for Cc1ccc(NN2C(=O)C=C(c3ccc(Cl)cc3)C2=O)cc1 ?
RXFP1 ag: 1.7%; RXFP1 antagonist: -95.6*; gsp ag: inconclusive; gsp antag: -6.6%; Akt phos inh: inactive

How did O=C(CSc1nnc(-c2cccnc2)o1)Oc1ccccc1 do in these assays?
RXFP1 ag: 2.3%; RXFP1 antagonist: -7.8; gsp ag: 20.8%; gsp antag: -9.1%; Akt phos inh: inactive

Results for CCOC(=O)C1(Cc2cccc(OC)c2)CCN(C/C=C/c2ccc(OC)cc2)CC1 ?
RXFP1 ag: 0.0%; RXFP1 antagonist: -81.9*; gsp ag: -1.2%[15.4 µM]; gsp antag: -14.9%; Akt phos inh: inactive

How did CCOc1ccc(Cn2nnc(C(=O)NCc3ccc(OC)cc3)c2N)cc1 do in these assays?
RXFP1 ag: 31.6µM*; gsp ag: -37.9%; gsp antag: -22.5%; Akt phos inh: inactive

What do the screens show for `C[C@@H]1CN([C@H](C)CO)C(=O)CCCn2nncc2CO[C@H]1CN(C)C(=O)c1ccc(N2CCN(C)CC2)cc1`?
RXFP1 antagonist: 9.1; gsp ag: -48.0%; Akt phos inh: inactive

How did CCc1nnc(NC(=O)CSc2nnc(-c3cc4ccccc4cc3O)n2CC)s1 do in these assays?
RXFP1 ag: -0.2%; RXFP1 antagonist: -19.8; gsp ag: 3.6%; gsp antag: 28.2µM*; Akt phos inh: inactive

How did CCCNC(=O)COC(=O)c1cc2c(=O)n3ccccc3nc2s1 do in these assays?
RXFP1 ag: inconclusive; RXFP1 antagonist: 12.0; gsp ag: 11.2µM*; gsp antag: 3.2%; Akt phos inh: inactive

How did Cc1ccc(Cn2ccn(CC(=O)Nc3ccccc3C(F)(F)F)c(=O)c2=O)cc1 do in these assays?
RXFP1 ag: 4.7%; RXFP1 antagonist: -9.4

Results for CCOc1ccc(CCNCc2c(C(=O)O)n(Cc3ccc(C)cc3)c3cc(OC)ccc23)cc1 ?
RXFP1 ag: 0.4%; RXFP1 antagonist: -29.0

Results for Cc1nc(N2CCN(c3ccccn3)CC2)c2c(C)c(C(=O)Nc3ccc(F)cc3F)sc2n1 ?
RXFP1 ag: -1.6%; RXFP1 antagonist: 11.1; gsp ag: -0.7%[15.4 µM]; gsp antag: -35.9%; Akt phos inh: inactive

Results for O=C(CCNC(=O)N1CC(=O)Nc2ccccc21)NCc1cccc(Cl)c1 ?
RXFP1 ag: 0.4%; RXFP1 antagonist: -92.3*; gsp ag: 9.8%; gsp antag: 8.1%; Akt phos inh: inactive

Results for Cc1cc(C)n2c(SCC(=O)NC3CCCCC3)nnc2n1 ?
RXFP1 ag: inconclusive; RXFP1 antagonist: 1.4; gsp ag: 14.1µM*; gsp antag: 4.3%; Akt phos inh: inactive

What do the screens show for `COc1ccc2sc(N(Cc3cccnc3)C(=O)c3cccs3)nc2c1`?
RXFP1 ag: 1.9%; RXFP1 antagonist: -12.6

What do the screens show for `O=C(CSc1ncnc2c1oc1ccccc12)c1cccs1`?
RXFP1 ag: 22.4µM*; RXFP1 antagonist: 1.2; gsp ag: inconclusive; gsp antag: -2.4%; Akt phos inh: inconclusive

Results for CCCCOC(=O)c1ccc(NC(=O)Cc2coc3ccc(C(C)C)cc23)cc1 ?
RXFP1 ag: -3.1%; RXFP1 antagonist: -19.0
